From publication PMC4336329 (PLoS ONE, 2015) come the findings set out here.

Structures are written as SMILES. Out of some 310,000 compounds screened, about 14,000 (4.5%) showed an effect of 50% or more. Effects have a minus sign here. What follows is part of a selection rich in strong results, with near analogues and random picks from the rest.
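Further: peak tail current of the secondary pulse compared with the same well before compound.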

human ether-à-go-go-related gene (hERG) potassium channel, sequence (Q12809 whole entry, looked up): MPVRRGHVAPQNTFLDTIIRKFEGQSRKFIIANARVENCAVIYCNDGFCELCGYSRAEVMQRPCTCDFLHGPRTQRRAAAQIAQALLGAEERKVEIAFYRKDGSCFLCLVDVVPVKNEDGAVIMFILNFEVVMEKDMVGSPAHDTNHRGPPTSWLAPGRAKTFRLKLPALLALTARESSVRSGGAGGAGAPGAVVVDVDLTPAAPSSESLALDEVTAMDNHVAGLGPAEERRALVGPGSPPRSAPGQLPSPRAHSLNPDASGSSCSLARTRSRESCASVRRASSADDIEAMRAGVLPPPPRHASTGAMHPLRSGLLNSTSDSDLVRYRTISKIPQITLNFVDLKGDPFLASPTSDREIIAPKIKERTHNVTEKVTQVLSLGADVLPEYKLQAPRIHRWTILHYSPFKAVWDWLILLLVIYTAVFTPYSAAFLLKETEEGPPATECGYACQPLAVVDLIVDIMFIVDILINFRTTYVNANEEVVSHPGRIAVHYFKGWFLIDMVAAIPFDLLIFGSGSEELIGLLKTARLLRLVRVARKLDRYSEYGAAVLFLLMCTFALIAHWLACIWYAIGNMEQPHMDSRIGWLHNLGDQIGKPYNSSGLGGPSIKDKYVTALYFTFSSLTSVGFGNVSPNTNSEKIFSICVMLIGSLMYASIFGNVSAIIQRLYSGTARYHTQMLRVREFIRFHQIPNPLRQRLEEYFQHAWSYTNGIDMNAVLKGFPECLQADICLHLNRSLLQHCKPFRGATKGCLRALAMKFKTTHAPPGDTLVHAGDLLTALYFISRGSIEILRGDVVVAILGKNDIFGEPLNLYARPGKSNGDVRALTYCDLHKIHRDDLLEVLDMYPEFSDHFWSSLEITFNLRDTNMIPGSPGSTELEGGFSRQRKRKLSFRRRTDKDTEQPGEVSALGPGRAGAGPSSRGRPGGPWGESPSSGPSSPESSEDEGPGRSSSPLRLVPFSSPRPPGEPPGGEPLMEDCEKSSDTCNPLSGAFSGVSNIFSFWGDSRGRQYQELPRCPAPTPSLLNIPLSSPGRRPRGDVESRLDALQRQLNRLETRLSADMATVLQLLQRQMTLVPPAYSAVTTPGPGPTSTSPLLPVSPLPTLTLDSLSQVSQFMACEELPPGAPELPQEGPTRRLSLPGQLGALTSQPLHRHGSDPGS

This assay has as its target human ether-à-go-go-related gene (hERG) potassium channel (human, UniProt Q12809). In words: primary screen, population patch clamp on CHO cells stably expressing hERG; higher = less effect of the substance.
As for `Cc1cc(NC(=O)C2COc3ccccc3O2)no1` (stereo not shown), the “hERG current change (%, negative = inhibition) at 10uM” value is reported as -0.48%.

Take `COc1cc(CNCCc2ccccc2F)ccc1OCc1ccc(Cl)nc1.Cl`: the “hERG current change (%, negative = inhibition) at 10uM” value was -49.5%.

Regarding `CCC(=O)Oc1ccc(C/C(=N\O)c2ccc(O)cc2O)o1`, the “hERG current change (%, negative = inhibition) at 10uM” value came to -8.07%.

Consider `c1ccc(-c2cc(-c3ccccc3)n3ncnc3n2)cc1`, for which the “hERG current change (%, negative = inhibition) at 10uM” value is recorded as -49.5%.

Regarding `COc1ccc(N2CCN(C(=O)c3ccc(CS(=O)(=O)c4ccc(OC)cc4)o3)CC2)cc1`, the “hERG current change (%, negative = inhibition) at 10uM” value is given as -64.7%.

In the case of `CSc1n[nH]c(NCc2cccs2)n1`, the “hERG current change (%, negative = inhibition) at 10uM” value worked out at 8.8%.

As to `CS(=O)(=O)c1ccc2nc(NC(=O)c3ccc(N4C(=O)CCC4=O)cc3)sc2c1`, the “hERG current change (%, negative = inhibition) at 10uM” value is 6.3%.

Take `COCCn1c(SCC(=O)Nc2ccc(Cl)cn2)nnc1-c1ccncc1`: the “hERG current change (%, negative = inhibition) at 10uM” value is listed as -54.2%.

For `Cc1ccc(Cl)cc1N1CCN(C(=O)c2noc(C)c2[N+](=O)[O-])CC1`, the “hERG current change (%, negative = inhibition) at 10uM” value came out at 1.15%.

As to `COc1cc(C)cc(CN2CC=C(c3ccccc3)CC2)c1O`, the “hERG current change (%, negative = inhibition) at 10uM” value is on record as -51.4%.

On to `O=C1CC(N2CCN(C3CCc4ccccc4C3)CC2)C(=O)N1c1ccccc1` (stereo not shown), for which the “hERG current change (%, negative = inhibition) at 10uM” value was -64.6%.

For `Cc1ccsc1C1C(C#N)=C(N)OC2=C1C(=O)CC(C)(C)C2` (stereo not shown), the “hERG current change (%, negative = inhibition) at 10uM” value is on record as -6.69%.

On to `CCCOC(=O)c1ccc(Nc2nc(C)cc(=O)[nH]2)cc1`, for which the “hERG current change (%, negative = inhibition) at 10uM” value is 3.46%.

With `O=S(=O)(Nc1ccc(OC(F)F)cc1)c1ccc(-c2ccon2)s1`, the “hERG current change (%, negative = inhibition) at 10uM” value is listed as -15.3%.

For the compound `CCn1c(SCc2ccccc2)nnc1C1CCCCC1`, the “hERG current change (%, negative = inhibition) at 10uM” value is reported as -11.2%.

With `COc1cc(/C=N/NC(=O)c2ccc(O)cc2)ccc1OCC(=O)Nc1cccc([N+](=O)[O-])c1`, the “hERG current change (%, negative = inhibition) at 10uM” value is reported as 10.3%.

Consider `COc1ccc(NC(=O)C2Cc3cccc(OC)c3O/C2=N\O)cc1` (stereo not shown), for which the “hERG current change (%, negative = inhibition) at 10uM” value is 6.66%.

Consider `CCN(CC)S(=O)(=O)c1ccc2c(c1)N(CC(=O)NCCc1ccc(S(N)(=O)=O)cc1)C(=O)CO2`, for which the “hERG current change (%, negative = inhibition) at 10uM” value is given as -1.7%.

In the case of `CCN(CC)C(=O)c1cc2c(=O)c3cc(F)ccc3oc2nc1C`, the “hERG current change (%, negative = inhibition) at 10uM” value was found to be -10.8%.

Take `CSCCCN1CCCC(CO)(Cc2ccccc2F)C1` (stereo not shown): the “hERG current change (%, negative = inhibition) at 10uM” value was -38.3%.

As for `COCCCNCCOCCOc1ccc(Cl)cc1C(C)(C)C.O=C(O)C(=O)O`, the “hERG current change (%, negative = inhibition) at 10uM” value was -50.6%.

On to `CCOC(=O)C1CCCCN1C(=O)CCc1c(C)nc2ncnn2c1C` (stereo not shown), for which the “hERG current change (%, negative = inhibition) at 10uM” value came to 1.42%.

Take `CN(C(=O)COC(=O)CNS(=O)(=O)/C=C/c1ccccc1)C1CCS(=O)(=O)C1` (stereo not shown): the “hERG current change (%, negative = inhibition) at 10uM” value is on record as 23.3%.

Turning to `Cc1ccsc1C(=O)C1CCCN(Cc2cccn2-c2ccc(Cl)cn2)C1` (stereo not shown), the “hERG current change (%, negative = inhibition) at 10uM” value is recorded as -77.6%.

As to `Cc1cc(N(C)Cc2ccccc2)nc2cc(O)ccc12`, the “hERG current change (%, negative = inhibition) at 10uM” value was -56.4%.

For the compound `COc1ccc(N2CCN(C(=O)CSc3nnc4c5cc(C)ccc5n(C)c4n3)CC2)cc1`, the “hERG current change (%, negative = inhibition) at 10uM” value was -13.9%.

On to `CCN(C(=O)CSc1nc2cc(Cl)ccc2c(=O)n1Cc1ccco1)C1CCS(=O)(=O)C1` (stereo not shown), for which the “hERG current change (%, negative = inhibition) at 10uM” value was -74.7%.

Regarding `CCCCNCc1cc(Br)c(OCC(=O)NCc2ccccc2)c(OC)c1.Cl`, the “hERG current change (%, negative = inhibition) at 10uM” value came to -39.4%.

On to `CCN(CC)S(=O)(=O)c1ccc(NC(=O)Cc2cccs2)cc1`, for which the “hERG current change (%, negative = inhibition) at 10uM” value was 5.81%.

As to `COC(=O)C1=C(C(=O)OC)[C@@H]2N(Cc3ccccc3)c3ccccc3[C@@]23C[C@@H](C(=O)OC)N(C(=O)NC2CCCCC2)C3=N1`, the “hERG current change (%, negative = inhibition) at 10uM” value is -12.1%.

Consider `Clc1ccc2oc(-c3cccnc3)nc2c1`, for which the “hERG current change (%, negative = inhibition) at 10uM” value is -14.9%.

For `NS(=O)(=O)c1ccc(Nc2ccc3nonc3c2[N+](=O)[O-])cc1`, the “hERG current change (%, negative = inhibition) at 10uM” value was 9.07%.

In the case of `Cc1ccc(C)c(S(=O)(=O)N2CCN(C(=O)Nc3ccccc3)CC2)c1`, the “hERG current change (%, negative = inhibition) at 10uM” value was -26.1%.

`COc1ccc(CCNC(=O)Cn2cccc2C(=O)c2ccccc2C)cc1OC`: the “hERG current change (%, negative = inhibition) at 10uM” value is reported as -16.3%.

With `O=C(CCCn1c(SCc2cccc(F)c2)nc2ccccc2c1=O)NCC1CCCO1` (stereo not shown), the “hERG current change (%, negative = inhibition) at 10uM” value worked out at 8.35%.

`CC(C)c1ccc(N2C=Nc3ccc(C(C)C)cc3C2)cc1`: the “hERG current change (%, negative = inhibition) at 10uM” value is listed as -9.45%.

Take `Cl.Oc1cccc(Nc2nc(-c3ccccc3Cl)nc3ccccc23)c1`: the “hERG current change (%, negative = inhibition) at 10uM” value is listed as 7.09%.

`Cc1ccc(-c2cc(C(F)(F)F)n3nc(C(=O)Nc4c(C)n(C)n(-c5ccccc5)c4=O)cc3n2)cc1`: the “hERG current change (%, negative = inhibition) at 10uM” value came out at -14.3%.

With `COc1ccc(/C=N/NC(=O)CCC(=O)Nc2ccc(F)cc2)c(OC)c1`, the “hERG current change (%, negative = inhibition) at 10uM” value was 14.9%.

As to `COC(=O)c1ccc2c(c1)C(C)(C)C(/C=C/c1ccc(O)cc1)=[N+]2C.[I-]`, the “hERG current change (%, negative = inhibition) at 10uM” value is given as -70.9%.

`COc1cccc2c(=O)cc(C)n(CC(=O)Nc3cccc(C)c3)c12`: the “hERG current change (%, negative = inhibition) at 10uM” value is on record as -59.4%.

For the compound `O=C(O)C[C@H]1c2cc(C(F)(F)F)ccc2S(=O)(=O)N1C1CCCCC1`, the “hERG current change (%, negative = inhibition) at 10uM” value is listed as 30.3%.

Consider `Cl.Fc1ccc2c(c1)nnn2C1CCN(Cc2nnnn2C2CCCCC2)CC1`, for which the “hERG current change (%, negative = inhibition) at 10uM” value is on record as -38.1%.

In the case of `CCOc1ccc(CNC(=O)CCC(=O)N2Cc3cccc(OC)c3Oc3ncccc32)cc1`, the “hERG current change (%, negative = inhibition) at 10uM” value is given as -44.3%.

As for `CCOc1ccc(C(=O)C2CCN(CC(=O)Nc3nccs3)CC2)cc1`, the “hERG current change (%, negative = inhibition) at 10uM” value is recorded as -68.3%.

Take `O=C(NCC(c1ccco1)N1CCc2ccccc2C1)c1ccc(Br)cc1` (stereo not shown): the “hERG current change (%, negative = inhibition) at 10uM” value is -12.6%.
